High-throughput results (PubChem)
TRHR PAM: TRH receptor (human) allosteric enhancement; P34981; TRHR cells, fluo-8 calcium fluorescence, EC20 TRH enhancement; enhancement, % at 2 µM; hit rate 0.66% among 360,000; AID 493056; in the data active means enhancement above about 30%
Target sequence (P34981 whole entry, looked up): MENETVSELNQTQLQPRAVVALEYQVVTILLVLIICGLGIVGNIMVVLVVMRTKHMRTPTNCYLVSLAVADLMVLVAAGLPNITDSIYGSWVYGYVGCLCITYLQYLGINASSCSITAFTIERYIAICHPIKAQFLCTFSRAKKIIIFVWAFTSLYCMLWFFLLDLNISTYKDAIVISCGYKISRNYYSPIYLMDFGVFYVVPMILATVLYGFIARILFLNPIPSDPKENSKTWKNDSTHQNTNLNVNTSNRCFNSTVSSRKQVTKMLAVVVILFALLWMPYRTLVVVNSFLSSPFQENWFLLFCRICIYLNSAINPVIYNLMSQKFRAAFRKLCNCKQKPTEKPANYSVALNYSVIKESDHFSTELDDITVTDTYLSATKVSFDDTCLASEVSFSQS
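Enhancer read-out: after compound pinning and an initial kinetic agonist-mode read, an EC20 of TRH (10 nM final) was injected and fluo-8 calcium signal (Ex 480/Em 530) followed at 1 s/cycle for 100 cycles in TRHR-expressing cells.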
D1 ag: human D1 receptor agonism; HEK293 T-REx D1 cells, calcium flux, agonist mode; hit rate 1% among 360,000; P21728; activation, % at 2 µM; AID 504660
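Tetracycline-induced HEK293 TREx D1 cells, force-coupled to calcium signalling, were dye-loaded with a no-wash calcium kit. Compound was pin-added after a 10 s baseline. Fluorescence was read kinetically at 1 cycle/s for 180 s, with calcium rises flagged as agonism.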
D1 PAM: potentiators of human D1 dopamine receptor | hit rate 0.036% among 360,000 | potentiation, % at 10 µM | AID 504651 | HEK293 TREx D1 cells, calcium flux, dopamine EC20 potentiation | P21728; in the data active means potentiation above about 30%
D1 antag: human D1 dopamine receptor antagonism | P21728 | HEK293 TREx D1 cells, calcium flux, dopamine EC80; hits give low values | activity change, negative = inhibition, % at 10 µM | hit rate 3.2% among 360,000 | AID 504652; in the data active means activity change below about -30%
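Tetracycline-induced HEK293 Trex D1 cells, force-coupled to calcium, dye-loaded; compounds added and read 180 s, then EC80 dopamine added and calcium flux tracked kinetically another 180 s.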
TRHR agonist: activates the human TRH receptor. TRHR cells, calcium flux fluo-8, FDSS agonist mode. P34981. hit rate 0.18% among 360,000. activation, % at 2 µM
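Read-out: compound-evoked intracellular calcium rise in TRHR cells, fluo-8 dye, kinetic FDSS fluorescence at 1 s/cycle following a 10-cycle baseline. Cells cultured overnight before dye loading (30 min–1.5 h, RT).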
GRP78 ERSR act: inducers of ER stress response in human glioma cells; Potency, µM, usual class: activators; AID 602332; hit rate 0.02% among 420,000; U87-MG GRP78 promoter luciferase reporter, 16 h; active means well fitted activation curve with a large enough effect; further: series mostly up to about 76 µM; nearly all actives have a fitted effect of over 35% in size
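Stably transfected U87-MG human glioma cells carrying a GRP78-based luminescent sensor were seeded at 1000 cells/well, pin-dosed with compounds and incubated 16 h. Luciferase reagent was then added, and end-point luminescence was read after 10 min at room temperature.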
Hits are given with their value. Rows were chosen to be rich in hits. Some 4% of all compounds tested hit in one or more screens of this group. Unless noted, no stated cut-off is given here; in the data, active means activation above about 30%; inactive means the rest.

For COc1nc2c(s1)C(=O)NCCC2 the results were TRHR PAM inactive, D1 ag inactive, D1 PAM inactive, D1 antag inactive, TRHR agonist inactive and GRP78 ERSR act inactive.
`O=C(OCC(=O)c1cccs1)c1ccc(NC(=O)c2ccco2)cc1` gave TRHR PAM inactive, D1 ag inactive, D1 PAM inactive, D1 antag -33, TRHR agonist inactive and GRP78 ERSR act inactive.
`CCn1cnc2scc(-c3ccc(OC)cc3)c2c1=O` gave TRHR PAM inactive, D1 ag inactive, D1 PAM inactive, D1 antag inactive, TRHR agonist inactive and GRP78 ERSR act inactive.
For Clc1ccccc1C(c1ccccc1)(c1ccccc1)n1ccnc1 the results were TRHR PAM inactive, D1 ag inactive, D1 PAM inactive, D1 antag -34.3, TRHR agonist inactive and GRP78 ERSR act inconclusive.
For COCCCN1C(=O)C(=O)/C(=C(/O)c2ccc(OC(C)C)cc2)C1c1cccnc1 (configuration not stated) the results were TRHR PAM inactive, D1 ag inactive, D1 PAM inactive, D1 antag inactive, TRHR agonist inactive and GRP78 ERSR act inactive.
Screening CCOCCCN(C(=O)Nc1ccc(Cl)cc1)C1CCN(C(C)=O)CC1 returned TRHR PAM inactive, D1 ag inactive, D1 PAM inactive, D1 antag -30.5, TRHR agonist inactive and GRP78 ERSR act inactive.
`O=C(CN1C(=O)COc2ccc(S(=O)(=O)N3CCOCC3)cc21)N1CCN(c2ccccc2F)CC1` gave TRHR PAM 33.4, D1 ag inactive, D1 PAM inactive, D1 antag inactive, TRHR agonist inactive and GRP78 ERSR act inactive.
`O=C(NCc1ccccc1CN1CCCC1)c1cccc(N2CCCC2=O)c1` gave TRHR PAM inactive, D1 ag inactive, D1 antag -37, TRHR agonist inactive and GRP78 ERSR act inactive.
Screening Cc1cc2c(s1)c1cnn(Cc3ccc(F)c(Cl)c3)c(=O)c1n2C returned TRHR PAM inactive, D1 ag inactive, D1 PAM inactive, D1 antag inactive and TRHR agonist inactive.
Screening CCN(CC)C(=O)CSc1nnc(-c2cc3ccccc3cc2O)n1CC returned TRHR PAM inactive, D1 ag inactive, D1 PAM inactive, D1 antag inactive, TRHR agonist inactive and GRP78 ERSR act inactive.
Screening Cc1oc(-c2cccc(Cl)c2)nc1CN1CCC(C(=O)N2CCN(c3ccccn3)CC2)CC1 returned GRP78 ERSR act inactive.
For CCOC1(OCC)N=C(N)C2(C#N)C(c3cccc(C)c3)C12C#N (configuration not stated) the results were TRHR PAM inactive, D1 ag inactive, D1 PAM inactive, D1 antag -82, TRHR agonist inactive and GRP78 ERSR act inactive.
For COc1ccc2cc(C=O)n(C)c2c1 the results were TRHR PAM inactive, D1 ag inactive, D1 PAM inactive, TRHR agonist inactive and GRP78 ERSR act inactive.
For Cc1cccc(Oc2ccc3c(c2)Oc2ccccc2NC3=O)c1 the results were TRHR PAM inactive, D1 ag inactive, D1 PAM inactive, D1 antag inactive, TRHR agonist inactive and GRP78 ERSR act inactive.
For Cc1c(CCOC(=O)C23CC4CC(CC(C4)C2)C3)sc[n+]1CC#N the results were TRHR PAM 41, D1 ag inactive, D1 PAM inactive, D1 antag inactive, TRHR agonist inactive and GRP78 ERSR act inactive.
For O=C(C1=NN(c2ccccc2)C2C(=O)N(c3ccc(Cl)cc3)C(=O)C12)c1ccccc1 (configuration not stated) the results were TRHR PAM inactive, D1 ag 192, D1 PAM inactive, D1 antag inactive, TRHR agonist inactive and GRP78 ERSR act inactive.
O=C(COC(=O)CNC(=O)C1CCCCC1)Nc1ccccc1 was read as GRP78 ERSR act inactive.
`O=C(Nc1ccccc1F)Nc1cccc2ccc(O)cc12` gave TRHR PAM inactive, D1 ag inactive, D1 PAM inactive, D1 antag inactive, TRHR agonist inactive and GRP78 ERSR act inactive.
NCCOc1ccc(C23CC4CC(CC(C4)C2)C3)cc1 was read as TRHR PAM inactive, D1 ag 127, D1 PAM 36, D1 antag inactive, TRHR agonist inactive and GRP78 ERSR act inactive.
